Assay [1] has as its target Mitogen-activated protein kinase kinase kinase kinase 4 (Homo sapiens) (UniProt O95819). The note with it: at 1 µM.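 Note: reported figure is an averaged inhibition value.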
Assay [2] deals with Dual specificity mitogen-activated protein kinase kinase 1 (Homo sapiens) (UniProt Q02750). Conditions: at 0.1 µM.
The target is the same in assay [3]. The note with it: at 1 µM.
Assay [4] concerns the target Misshapen-like kinase 1 (Homo sapiens) (UniProt Q8N4C8). Conditions: at 0.1 µM.
Assay [5] shares this target. The note with it: at 1 µM.
Assay [6] deals with T1, Serine/threonine-protein kinase 4 (Homo sapiens) (UniProt Q13043).
T1 sequence (whole entry): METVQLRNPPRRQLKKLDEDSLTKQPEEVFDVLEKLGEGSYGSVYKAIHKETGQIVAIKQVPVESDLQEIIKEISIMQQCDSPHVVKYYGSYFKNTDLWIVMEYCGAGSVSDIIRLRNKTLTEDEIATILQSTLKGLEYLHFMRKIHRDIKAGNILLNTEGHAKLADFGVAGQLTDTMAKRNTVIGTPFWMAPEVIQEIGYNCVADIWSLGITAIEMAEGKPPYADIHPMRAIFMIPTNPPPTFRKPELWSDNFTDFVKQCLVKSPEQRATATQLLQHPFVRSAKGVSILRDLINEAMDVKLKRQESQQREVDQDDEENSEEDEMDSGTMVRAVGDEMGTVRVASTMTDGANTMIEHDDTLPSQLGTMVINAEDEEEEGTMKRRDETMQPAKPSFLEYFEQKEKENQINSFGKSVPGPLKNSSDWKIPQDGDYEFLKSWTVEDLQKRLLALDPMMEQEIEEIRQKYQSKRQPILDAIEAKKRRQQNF
Conditions: at 0.1 µM.

Assay [7] addresses T1, Serine/threonine-protein kinase 4 (Homo sapiens). Conditions: at 1 µM.
The target of assay [8] is T2, Serine/threonine-protein kinase 3 (Homo sapiens) (UniProt Q13188).
T2 sequence (whole entry): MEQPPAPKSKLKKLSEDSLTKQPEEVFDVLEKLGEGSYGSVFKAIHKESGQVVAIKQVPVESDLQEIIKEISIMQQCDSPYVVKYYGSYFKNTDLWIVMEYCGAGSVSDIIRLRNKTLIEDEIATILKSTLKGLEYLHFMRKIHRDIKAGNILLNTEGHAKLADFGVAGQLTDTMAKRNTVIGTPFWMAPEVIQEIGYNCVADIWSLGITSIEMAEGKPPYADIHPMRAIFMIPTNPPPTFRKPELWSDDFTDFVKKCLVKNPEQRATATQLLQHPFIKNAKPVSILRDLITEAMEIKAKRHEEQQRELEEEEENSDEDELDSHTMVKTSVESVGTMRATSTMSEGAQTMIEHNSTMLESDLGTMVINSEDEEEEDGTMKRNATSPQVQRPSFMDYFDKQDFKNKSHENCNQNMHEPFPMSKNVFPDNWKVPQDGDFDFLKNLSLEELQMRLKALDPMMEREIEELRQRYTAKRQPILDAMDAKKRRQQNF
The note with it: at 0.1 µM.

The target in assay [9] is T2, Serine/threonine-protein kinase 3 (Homo sapiens). Conditions: at 1 µM.
Assay [10] concerns the target Serine/threonine-protein kinase 26 (Homo sapiens) (UniProt Q9P289). The note with it: at 0.1 µM.
Assay [11] has the same target. The note with it: at 1 µM.
Assay [12] concerns the target Serine/threonine-protein kinase PAK 1 (Homo sapiens) (UniProt Q13153). Conditions: at 0.1 µM.
The target is the same in assay [13]. The note with it: at 1 µM.
Assay [14] addresses Serine/threonine-protein kinase PAK 2 (Homo sapiens) (UniProt Q13177). The note with it: at 0.1 µM.
Assay [15] shares this target. The note with it: at 1 µM.
In assay [16] the target is Serine/threonine-protein kinase PAK 3 (Homo sapiens) (UniProt O75914). Conditions: at 0.1 µM.
Sequence of Serine/threonine-protein kinase PAK 3 (Homo sapiens) (O75914 whole entry, looked up): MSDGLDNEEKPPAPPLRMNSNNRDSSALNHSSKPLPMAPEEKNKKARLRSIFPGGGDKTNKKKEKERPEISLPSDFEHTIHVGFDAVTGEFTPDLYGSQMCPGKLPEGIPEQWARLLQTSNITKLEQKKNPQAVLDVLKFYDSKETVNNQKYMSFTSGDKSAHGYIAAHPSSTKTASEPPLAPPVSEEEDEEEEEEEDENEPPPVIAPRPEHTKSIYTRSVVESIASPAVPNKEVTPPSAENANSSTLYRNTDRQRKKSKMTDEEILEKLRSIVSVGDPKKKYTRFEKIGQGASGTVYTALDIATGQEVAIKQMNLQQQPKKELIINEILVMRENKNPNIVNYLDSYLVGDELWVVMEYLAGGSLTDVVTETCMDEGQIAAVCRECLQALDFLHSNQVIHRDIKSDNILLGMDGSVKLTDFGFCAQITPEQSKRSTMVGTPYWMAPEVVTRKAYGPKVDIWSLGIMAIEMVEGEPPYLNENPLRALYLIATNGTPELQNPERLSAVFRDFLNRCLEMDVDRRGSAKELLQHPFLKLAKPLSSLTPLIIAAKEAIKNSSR
The target is the same in assay [17]. The note with it: at 1 µM.
Assay [18] deals with Serine/threonine-protein kinase PAK 5 (Homo sapiens) (UniProt Q9P286). The note with it: at 0.1 µM.
Assay [19] has the same target. The note with it: at 1 µM.
Assay [20] deals with Serine/threonine-protein kinase PAK 6 (Homo sapiens) (UniProt Q9NQU5). Conditions: at 0.1 µM.
Sequence of Serine/threonine-protein kinase PAK 6 (Homo sapiens) (Q9NQU5 whole entry, looked up): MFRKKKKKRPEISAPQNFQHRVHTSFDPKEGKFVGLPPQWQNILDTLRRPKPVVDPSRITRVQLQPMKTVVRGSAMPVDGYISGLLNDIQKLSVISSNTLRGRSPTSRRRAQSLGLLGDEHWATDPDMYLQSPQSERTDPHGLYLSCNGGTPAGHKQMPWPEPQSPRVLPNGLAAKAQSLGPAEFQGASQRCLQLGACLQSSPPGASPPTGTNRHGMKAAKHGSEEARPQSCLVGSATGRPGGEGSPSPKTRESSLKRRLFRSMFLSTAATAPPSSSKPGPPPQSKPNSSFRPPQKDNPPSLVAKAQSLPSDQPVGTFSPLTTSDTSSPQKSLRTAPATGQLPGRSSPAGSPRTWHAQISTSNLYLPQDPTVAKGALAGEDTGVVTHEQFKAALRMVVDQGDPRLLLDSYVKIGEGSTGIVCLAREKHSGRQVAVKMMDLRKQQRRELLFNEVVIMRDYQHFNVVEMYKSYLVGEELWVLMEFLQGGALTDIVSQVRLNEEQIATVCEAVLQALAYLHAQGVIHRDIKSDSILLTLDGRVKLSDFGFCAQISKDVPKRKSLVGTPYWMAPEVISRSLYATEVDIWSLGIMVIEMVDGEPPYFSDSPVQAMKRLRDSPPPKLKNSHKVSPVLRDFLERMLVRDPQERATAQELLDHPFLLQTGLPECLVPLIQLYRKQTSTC

This is an account of results in ChEMBL document CHEMBL1961873, “Compounds: GSK PKIS; Assays: Nanosyn kinase panel” (2012).

Sequence of Serine/threonine-protein kinase 26 (Homo sapiens) (Q9P289 2-416 limits assumed): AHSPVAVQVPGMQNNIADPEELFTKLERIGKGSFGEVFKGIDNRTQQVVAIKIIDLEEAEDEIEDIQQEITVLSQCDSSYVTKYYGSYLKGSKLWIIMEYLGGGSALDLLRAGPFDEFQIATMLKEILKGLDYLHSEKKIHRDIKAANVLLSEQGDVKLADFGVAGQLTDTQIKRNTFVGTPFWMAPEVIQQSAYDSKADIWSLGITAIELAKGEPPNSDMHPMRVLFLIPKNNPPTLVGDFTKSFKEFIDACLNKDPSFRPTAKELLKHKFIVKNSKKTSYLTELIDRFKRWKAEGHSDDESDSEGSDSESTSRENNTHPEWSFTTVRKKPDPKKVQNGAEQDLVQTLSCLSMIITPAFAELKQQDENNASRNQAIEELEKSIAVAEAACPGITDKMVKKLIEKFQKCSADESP
Sequence of Misshapen-like kinase 1 (Homo sapiens) (Q8N4C8 whole entry, looked up): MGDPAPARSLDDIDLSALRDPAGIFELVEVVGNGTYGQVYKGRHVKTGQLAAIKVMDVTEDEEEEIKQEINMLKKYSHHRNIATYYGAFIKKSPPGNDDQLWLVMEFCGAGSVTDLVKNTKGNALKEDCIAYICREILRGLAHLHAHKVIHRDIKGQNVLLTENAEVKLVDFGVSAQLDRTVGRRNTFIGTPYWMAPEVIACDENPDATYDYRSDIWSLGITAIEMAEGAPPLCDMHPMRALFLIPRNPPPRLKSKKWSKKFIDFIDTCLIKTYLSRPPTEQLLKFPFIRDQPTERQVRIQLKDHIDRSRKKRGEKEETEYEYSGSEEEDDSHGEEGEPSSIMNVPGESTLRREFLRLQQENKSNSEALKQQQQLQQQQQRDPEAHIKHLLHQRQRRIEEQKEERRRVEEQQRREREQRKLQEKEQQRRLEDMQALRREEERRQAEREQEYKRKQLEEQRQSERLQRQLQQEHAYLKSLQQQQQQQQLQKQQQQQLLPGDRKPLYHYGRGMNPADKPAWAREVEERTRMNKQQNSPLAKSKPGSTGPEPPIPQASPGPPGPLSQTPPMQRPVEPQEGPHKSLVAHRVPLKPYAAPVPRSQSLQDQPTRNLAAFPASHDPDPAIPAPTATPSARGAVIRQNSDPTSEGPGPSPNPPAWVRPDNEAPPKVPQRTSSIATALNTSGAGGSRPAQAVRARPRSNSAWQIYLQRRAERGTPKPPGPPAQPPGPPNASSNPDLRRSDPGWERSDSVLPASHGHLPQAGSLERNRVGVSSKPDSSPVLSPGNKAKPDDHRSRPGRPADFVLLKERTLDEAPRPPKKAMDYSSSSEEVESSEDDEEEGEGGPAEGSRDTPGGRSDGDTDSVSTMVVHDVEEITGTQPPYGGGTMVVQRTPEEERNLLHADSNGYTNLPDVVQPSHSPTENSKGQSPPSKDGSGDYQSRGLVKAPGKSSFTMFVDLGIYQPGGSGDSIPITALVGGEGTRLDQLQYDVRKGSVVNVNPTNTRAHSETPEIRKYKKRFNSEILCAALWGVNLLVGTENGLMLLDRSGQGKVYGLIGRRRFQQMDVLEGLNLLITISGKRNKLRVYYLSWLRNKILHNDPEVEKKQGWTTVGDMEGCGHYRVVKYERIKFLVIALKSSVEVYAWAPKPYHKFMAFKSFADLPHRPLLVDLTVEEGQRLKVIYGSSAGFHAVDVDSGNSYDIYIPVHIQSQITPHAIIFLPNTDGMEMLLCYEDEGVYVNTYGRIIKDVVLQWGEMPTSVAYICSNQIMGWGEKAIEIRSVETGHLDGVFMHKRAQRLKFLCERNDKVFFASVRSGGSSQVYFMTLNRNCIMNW
Sequence of Mitogen-activated protein kinase kinase kinase kinase 4 (Homo sapiens) (O95819 2-1239 limits assumed): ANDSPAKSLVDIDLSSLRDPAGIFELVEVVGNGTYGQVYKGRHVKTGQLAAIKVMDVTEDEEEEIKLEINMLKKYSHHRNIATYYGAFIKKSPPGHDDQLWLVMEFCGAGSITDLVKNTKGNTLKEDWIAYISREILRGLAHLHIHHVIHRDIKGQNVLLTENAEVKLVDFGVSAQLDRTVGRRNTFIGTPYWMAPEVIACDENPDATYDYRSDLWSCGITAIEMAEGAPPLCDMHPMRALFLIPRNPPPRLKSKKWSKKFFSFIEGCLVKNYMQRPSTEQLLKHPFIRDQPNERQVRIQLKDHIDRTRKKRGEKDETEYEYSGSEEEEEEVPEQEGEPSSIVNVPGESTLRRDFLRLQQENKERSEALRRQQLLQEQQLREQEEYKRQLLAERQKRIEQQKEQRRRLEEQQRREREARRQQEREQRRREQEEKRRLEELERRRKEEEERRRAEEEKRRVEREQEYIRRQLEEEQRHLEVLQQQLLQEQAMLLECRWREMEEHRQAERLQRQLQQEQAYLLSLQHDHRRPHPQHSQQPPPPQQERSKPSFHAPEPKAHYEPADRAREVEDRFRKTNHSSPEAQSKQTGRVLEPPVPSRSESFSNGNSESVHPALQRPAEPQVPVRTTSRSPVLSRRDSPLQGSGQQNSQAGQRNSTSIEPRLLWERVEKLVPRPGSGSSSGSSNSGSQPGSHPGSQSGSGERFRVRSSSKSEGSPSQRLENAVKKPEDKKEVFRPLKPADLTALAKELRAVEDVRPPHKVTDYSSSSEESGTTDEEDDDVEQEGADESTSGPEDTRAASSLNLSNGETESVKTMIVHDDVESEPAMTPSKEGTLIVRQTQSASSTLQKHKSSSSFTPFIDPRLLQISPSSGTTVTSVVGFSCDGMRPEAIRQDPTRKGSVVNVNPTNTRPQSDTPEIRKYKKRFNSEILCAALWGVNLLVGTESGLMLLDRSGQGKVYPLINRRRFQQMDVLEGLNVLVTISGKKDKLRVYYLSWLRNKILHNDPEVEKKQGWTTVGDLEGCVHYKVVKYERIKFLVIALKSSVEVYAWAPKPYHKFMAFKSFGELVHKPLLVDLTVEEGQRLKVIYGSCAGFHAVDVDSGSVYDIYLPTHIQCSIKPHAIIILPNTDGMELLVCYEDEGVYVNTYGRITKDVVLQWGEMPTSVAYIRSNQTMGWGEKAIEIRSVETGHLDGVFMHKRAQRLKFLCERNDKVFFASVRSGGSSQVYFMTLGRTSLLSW
Sequence of Serine/threonine-protein kinase PAK 1 (Homo sapiens) (Q13153 whole entry): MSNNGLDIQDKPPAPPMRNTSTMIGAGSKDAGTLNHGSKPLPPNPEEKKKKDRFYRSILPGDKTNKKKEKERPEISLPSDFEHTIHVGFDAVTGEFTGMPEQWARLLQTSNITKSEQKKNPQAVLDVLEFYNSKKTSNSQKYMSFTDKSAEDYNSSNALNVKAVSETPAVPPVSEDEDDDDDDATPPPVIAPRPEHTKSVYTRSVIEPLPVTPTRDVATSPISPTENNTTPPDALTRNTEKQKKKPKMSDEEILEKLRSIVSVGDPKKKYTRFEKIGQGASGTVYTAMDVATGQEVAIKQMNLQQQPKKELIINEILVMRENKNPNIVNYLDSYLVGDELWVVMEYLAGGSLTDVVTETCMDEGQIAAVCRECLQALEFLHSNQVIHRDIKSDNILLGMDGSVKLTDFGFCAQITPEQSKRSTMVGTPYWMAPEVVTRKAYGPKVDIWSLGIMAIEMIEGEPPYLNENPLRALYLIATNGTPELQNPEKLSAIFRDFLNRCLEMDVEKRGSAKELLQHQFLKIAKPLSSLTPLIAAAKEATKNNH

Usually inhibition stands for the change of the read-out against control, counted positive when it falls. `NC(=O)c1sc(-n2cnc3ccc(C(F)(F)F)cc32)cc1OCc1ccccc1Br`: the inhibition was 10.4% in assay [1]; 4.95% in [2]; 5.45% in assay [3]; 4.02% in assay [4]; 11% in assay [5]; 2.27% in assay [6]. The inhibition is 3.83% in [7]; 3.43% in assay [8]; 4.74% in [9]; -0.65% in assay [10]; 0.41% in [11]; 5.7% in assay [12]. The inhibition in assay [13] is 7.84%; in assay [14], 0.77%; in [15] it was 1.46%; in [16] it was 3.71%; in assay [17] it was 3.48%; in [18], 1.98%. For the same molecule, the figures for the inhibition in assay [19] and in [20] were 3.21% and -5.11%, respectively.
In the case of `c1ccc(COc2ccc(Nc3ncnc4ccc(-c5ccco5)cc34)cc2)cc1`, the inhibition is 6.14% in assay [1]; 1.63% in assay [2]; 1.55% in [3]; 4.04% in [4]; 3.27% in [5]; -0.04% in [6]. The inhibition in [7] worked out at 0.76%; in assay [8] it was 0.84%; in [9] it was 1.9%; in assay [10], 1.19%; in assay [11] it was 1.35%; in assay [12] it was 5.7%. Besides, the inhibition in assay [13] is 3.88%; in assay [14], -0.79%; in assay [15], -0.42%; in assay [16], 0.44%; in assay [17], 1.49%; in [18] it was -1.27%. Further, the inhibition in assay [19] is -4.07%; in assay [20], 3.06%.
On to `CC(=O)Nc1cccc(C#Cc2cncnc2Nc2ccc(OCc3cccc(F)c3)c(Cl)c2)c1`, for which the inhibition in assay [1] amounted to 2.59%; in [2], 2.07%; in assay [3], 3.13%; in [4], 2.21%; in assay [5], 3.87%; in assay [6] it was 3.97%. Besides, the inhibition was 5.79% in [7]; 4.97% in assay [8]; 2.1% in [9]; 1.4% in [10]; -0.92% in assay [11]; 3.48% in [12]. The inhibition in assay [13] is 6.05%; in assay [14], 2.19%; in assay [15] it was 1.41%; in assay [16], 2.92%; in assay [17] it was 3.79%; in assay [18] it was -5.54%. Moreover, the inhibition came out at 1.62% in assay [19] and 2.97% in assay [20].
For the molecule `Fc1ccc(-c2nn3ncccc3c2-c2ccnc(Nc3ccc4c(c3)OCCO4)n2)cc1`, the inhibition in assay [1] amounted to 73.2%; in assay [2], 5.8%; in assay [3], 11.7%; in [4], 16.4%; in [5], 65.2%; in assay [6], 3.27%. The inhibition in assay [7] was 5.1%; in assay [8] it was 3.68%; in assay [9] it was 3.21%; in [10], -0.01%; in [11] it was 7.97%; in assay [12], 5.7%. Also, the inhibition was 9.76% in [13]; 1.46% in assay [14]; 2.5% in assay [15]; 4.83% in [16]; 4.47% in assay [17]; -1.83% in assay [18]. In addition, the inhibition is -2.83% in assay [19] and -0.14% in [20].
As for `COc1cc(N2CCN(C(C)C)CC2)ccc1Nc1nc(Nc2ccc(F)cc2C(N)=O)c2cc[nH]c2n1`, the inhibition was 68.1% in [1]; 2.21% in assay [2]; 15.6% in assay [3]; 14.2% in assay [4]; 55% in assay [5]; 5.27% in assay [6]. Moreover, the inhibition in assay [7] worked out at 25.2%; in assay [8], 4.27%; in assay [9], 10.3%; in assay [10], 0.23%; in assay [11] it was 2.73%; in [12], 3.63%. For the same molecule, the inhibition was found to be 7.46% in assay [13]; 0.48% in assay [14]; 2.24% in assay [15]; 2.9% in [16]; 6.18% in assay [17]; 8.18% in assay [18]. Moreover, the inhibition is 27.4% in [19] and -5.81% in assay [20].
Take `COc1cccc(-c2c[nH]c3c(N/N=C/c4ccncc4)ncnc23)c1`: the inhibition in [1] amounted to 74.5%; in [2] it was 1.76%; in [3], 6.21%; in assay [4] it was 17.5%; in assay [5], 61.9%; in [6], 5.59%. The inhibition in assay [7] came out at 15.2%; in [8], 4.97%; in assay [9] it was 13.2%; in [10], 2.3%; in assay [11], 20.3%; in assay [12], 2.35%. Also, the inhibition in assay [13] worked out at 1.11%; in assay [14], 0.94%; in assay [15], 0.74%; in assay [16] it was 1.83%; in assay [17], 2.84%; in assay [18] it was 0.46%. The inhibition in [19] was found to be 0.73%; in assay [20], 5.9%.
On to `COC(=O)c1sc(-n2cnc3cc(OC)c(OC)cc32)cc1OCc1ccccc1C(F)(F)F`, for which the inhibition is 10.1% in assay [1]; 5.37% in assay [2]; 4.96% in assay [3]; 5.47% in assay [4]; 11.2% in [5]; 4.68% in assay [6]. Besides, the inhibition in assay [7] was 9.69%; in assay [8], 5.78%; in assay [9], 9.15%; in assay [10] it was -1.48%; in assay [11], 0.54%; in assay [12], 7.38%. Moreover, the inhibition was 9.12% in [13]; 1.91% in assay [14]; 1.84% in assay [15]; 3.84% in assay [16]; 4.18% in assay [17]; -1.22% in assay [18]. Besides, the values for the inhibition in assay [19] and in assay [20] were -4.74% and -7.92%, respectively.
Take `Fc1cccc(COc2ccc(Nc3ncnc4sc(-c5ccco5)cc34)cc2Cl)c1`: the inhibition was determined as 6.92% in assay [1]; 5.47% in assay [2]; 3.29% in assay [3]; 6.46% in assay [4]; 7.36% in assay [5]; 4.94% in [6]. The inhibition in assay [7] is 8.32%; in assay [8] it was 6.61%; in assay [9], 8.59%; in [10], -1.76%; in [11], 3.25%; in assay [12] it was 5.72%. Moreover, the inhibition was found to be 4.19% in [13]; 1.79% in [14]; 1.67% in assay [15]; 5.17% in [16]; 3.75% in [17]; 2.39% in assay [18]. Moreover, the inhibition in assay [19] was found to be 4.77%; in [20], 1.93%.
Consider `NS(=O)(=O)c1ccc(N/N=C2\C(=O)Nc3ccc4ncccc4c32)cc1`, for which the inhibition in assay [1] came out at 82.4%; in [2] it was 14.3%; in [3] it was 61.1%; in assay [4], 34.1%; in assay [5], 76.2%; in [6] it was 84.6%. Also, the inhibition amounted to 89.5% in assay [7]; 80.3% in assay [8]; 88.3% in assay [9]; 43.6% in [10]; 72.5% in [11]; 5.44% in [12]. Also, the inhibition is 7.55% in assay [13]; 1.04% in [14]; 3.9% in assay [15]; 2.76% in assay [16]; 3.77% in [17]; -1.93% in [18]. Further, the figures for the inhibition in assay [19] and in assay [20] were 3.21% and -4.05%, respectively.
With `COc1ccc2c(-c3ccnc(Nc4cccc(OC(F)(F)F)c4)n3)cnn2n1`, the inhibition is 11.5% in [1]; 6.37% in assay [2]; 6.2% in assay [3]; 5.92% in assay [4]; 10.5% in [5]; 8.73% in assay [6]. The inhibition is 9.62% in [7]; 9.08% in assay [8]; 9.55% in [9]; -1.2% in [10]; -3.1% in [11]; 8.76% in [12]. Moreover, the inhibition in [13] is 7.47%; in assay [14], 4.37%; in assay [15], 2.6%; in assay [16] it was 5.69%; in assay [17], 5.05%; in assay [18] it was 8.06%. Moreover, the results for the inhibition in assay [19] and in assay [20] were 5.84% and 5.76%, respectively.
Turning to `CC1=C(C(=O)Nc2cc(Cl)c3[nH]ncc3c2)C(c2ccc(C(F)(F)F)cc2)CC(=O)N1` (stereo not given), the inhibition was 10.2% in assay [1]; 9.84% in assay [2]; 35.5% in assay [3]; 4.68% in assay [4]; 9.18% in assay [5]; 3.11% in assay [6]. Moreover, the inhibition in [7] was 5.19%; in [8] it was 1.89%; in [9], 4.7%; in assay [10] it was 0.06%; in assay [11], 8.39%; in [12], 3.76%. Besides, the inhibition in assay [13] turned out to be 4.55%; in assay [14] it was 0.71%; in [15], 2.32%; in [16], 4.06%; in assay [17] it was 3.69%; in [18], 0.42%. For the same molecule, the results for the inhibition in assay [19] and in [20] were 4.84% and -4.08%, respectively.
